# Data from PubChem BioAssay (NCATS).
# Records with an inconclusive call do not appear. Entries that show only a call come without a potency. Active and inactive are the calls of the source. Calls follow the shape of the dose curve; as a rule, active = well fitted curve in the direction sought with a large enough effect; inconclusive = small, poorly fitted or top-dose-only effect, or another doubt; inactive = no such curve, though single readings can be large; an effect the other way counts as inactive or inconclusive.
# Legend:
# [1] = qHTS of pediatric cancer cell lines to identify multiple opportunities for drug repurposing: Primary screen for DAOY cells (AID 1347090); also: nearly all actives have a fitted effect of over 55% in size
# Method in brief: (§1)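 Eight- or eleven-point concentration series, 48 h treatment at 37 degrees C in growth media; readout CellTiter-Glo luminescence. Potency and efficacy were taken from the concentration-response curves.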
# [2] = qHTS of pediatric cancer cell lines to identify multiple opportunities for drug repurposing: Primary screen for SJ-GBM2 cells (AID 1347091)
# Method in brief: as §1
# [3] = qHTS of pediatric cancer cell lines to identify multiple opportunities for drug repurposing: Primary screen for A673 cells (AID 1347092); also: nearly all actives have a fitted effect of over 45% in size
# Method in brief: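 Cell viability of A673 measured by CellTiter-Glo ATP luminescence after 48 hours compound exposure. Dilution series spanned 0.78 nM to 46 µM (MIPE, 11-point) or 0.59 nM to 46 µM (NPC, 8-point); bortezomib 2.3 uM positive control.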
# [4] = qHTS of pediatric cancer cell lines to identify multiple opportunities for drug repurposing: Primary screen for NB-EBc1 cells (AID 1347095)
# Method in brief: (§2)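 CRCs from 8- or 11-point titrations (lowest final 0.59 nM NPC, 0.78 nM MIPE). Cell viability: CellTiter-Glo after 48 h incubation, 15 min room-temperature development, luminescence imaging.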
# [5] = qHTS of pediatric cancer cell lines to identify multiple opportunities for drug repurposing: Primary screen for SK-N-SH cells (AID 1347098); also: nearly all actives have a fitted effect of over 65% in size
# Method in brief: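 Cells (500-1,000/well) rested 5 h, then received compounds for 48 h; metabolically active cells were measured by CellTiter-Glo luminescence. Final concentrations spanned up to 46 µM (MIPE, 11-point) or 0.59 nM-46 µM (NPC, 8-point) in primary screens, 11-point in follow-ups.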
# [6] = qHTS of pediatric cancer cell lines to identify multiple opportunities for drug repurposing: Primary screen for SK-N-MC cells (AID 1347093)
# Method in brief: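 Metabolically active cells were quantified by ATP-dependent luminescence (CellTiter-Glo, 15 min at room temperature) following 48 h treatment. Cells had been plated at 500-1,000 per well and settled for 5 h beforehand.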
# [7] = qHTS of pediatric cancer cell lines to identify multiple opportunities for drug repurposing: Primary screen for BT-37 cells (AID 1347094)
# Method in brief: as §2
# [8] = qHTS of pediatric cancer cell lines to identify multiple opportunities for drug repurposing: Primary screen for Saos-2 cells (AID 1347097); also: nearly all actives have a fitted effect of over 40% in size
# Method in brief: as §2
# [9] = qHTS of pediatric cancer cell lines to identify multiple opportunities for drug repurposing: Primary screen for NB1643 cells (AID 1347099); also: nearly all actives have a fitted effect of over 50% in size
# Method in brief: as §2
# [10] = qHTS of pediatric cancer cell lines to identify multiple opportunities for drug repurposing: Primary screen for U-2 OS cells (AID 1347096); also: nearly all actives have a fitted effect of over 50% in size
# Method in brief: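 Cells (500-1,000/well) in growth media were settled 5 h at 37 degrees C, then given compounds for 48 h. Viability was read as CellTiter-Glo luminescence. Primary runs used MIPE at 11 points (0.78 nM-46 µM) and NPC at 8 points (0.59 nM-46 µM); follow-ups used 11 points.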
# Potency is read from the fitted curve at half-maximal effect.
Compound,Potency [1],Potency [2],Potency [3],Potency [4],Potency [5],Potency [6],Potency [7],Potency [8],Potency [9],Potency [10]
N#C[C@H]1C[C@H]2C[C@@H]2N1C(=O)[C@@H](N)C12CC3CC(CC(O)(C3)C1)C2,inactive,inactive,inactive,inactive,24.1 µM (active),,,,,
CCN1CCC[C@H]1CNC(=O)c1cc(S(N)(=O)=O)ccc1OC,inactive,inactive,,inactive,inactive,inactive,inactive,inactive,inactive,
CCCCCCCCCCCC1=C(O)C(=O)C=C(O)C1=O,0.935 µM (active),0.0332 µM (active),,0.469 µM (active),,0.0935 µM (active),0.0243 µM (active),0.0372 µM (active),,inactive
Nc1ncnc2ccccc12,18.7 µM (active),inactive,23.5 µM (active),inactive,,,,inactive,,inactive
CN(C)c1cc(NC(=O)CNC(C)(C)C)c(O)c2c1C[C@@H]1C[C@H]3[C@H](N(C)C)C(=O)C(C(N)=O)=C(O)[C@@]3(O)C(=O)C1=C2O,inactive,inactive,,inactive,inactive,inactive,inactive,inactive,inactive,inactive
CN(C)CCC=C1c2ccccc2COc2ccc(CC(=O)O)cc21,inactive,inactive,18.7 µM (active),inactive,,,inactive,,,inactive
NC(N)=Nc1nc(CSCC/C(N)=N/S(N)(=O)=O)cs1,inactive,inactive,,inactive,inactive,inactive,inactive,inactive,inactive,inactive
CC(=O)CCCCn1c(=O)c2c(ncn2C)n(C)c1=O,inactive,inactive,,inactive,inactive,inactive,inactive,,inactive,inactive
CCCCC1C(=O)N(c2ccccc2)N(c2ccccc2)C1=O,inactive,inactive,inactive,inactive,inactive,,inactive,,inactive,inactive
O=C(Nc1c(Cl)cncc1Cl)c1ccc(OC(F)F)c(OCC2CC2)c1,inactive,inactive,inactive,inactive,,,,,,inactive
CC(C)(C)OC(=O)N[C@H]1CCCCCC=C[C@@H]2C[C@@]2(C(=O)NS(=O)(=O)C2CC2)NC(=O)[C@@H]2C[C@@H](OC(=O)N3Cc4cccc(F)c4C3)CN2C1=O,inactive,inactive,,inactive,inactive,29.6 µM (active),inactive,,inactive,inactive
CCN(CC)CCOC(=O)c1ccc(N)cc1,inactive,inactive,,inactive,inactive,inactive,inactive,inactive,inactive,
CO[C@H]1C=CC=C(C)C(=O)NC2=CC(=O)C(NCCN(C)C)=C(C[C@@H](C)C[C@H](OC)[C@@H](O)[C@@H](C)C=C(C)[C@@H]1OC(N)=O)C2=O,3.72 µM (active),0.0526 µM (active),,0.118 µM (active),0.271 µM (active),0.187 µM (active),0.385 µM (active),2.35 µM (active),0.166 µM (active),0.935 µM (active)
CCCCCN(C)CCC(O)(P(=O)(O)O)P(=O)(O)O,inactive,inactive,inactive,inactive,inactive,,,inactive,inactive,inactive
CCN(CC)C(=O)c1ccc(O)c(OC)c1,inactive,inactive,,inactive,inactive,inactive,inactive,inactive,inactive,inactive
NC1=N[C@@]2(c3cc(NC(=O)c4ccc(F)cn4)ccc3F)COC[C@@H]2CS1,4.69 µM (active),0.296 µM (active),,1.87 µM (active),,0.833 µM (active),0.122 µM (active),0.372 µM (active),inactive,inactive
NC(CO)(CO)CCc1ccc(Sc2cccc(OCc3ccccc3)c2)cc1Cl,23.5 µM (active),18.7 µM (active),,1.87 µM (active),19.2 µM (active),2.64 µM (active),19.3 µM (active),29.6 µM (active),16.6 µM (active),
CNC(=O)c1ccc2cc(C3(O)CCn4cncc43)ccc2c1 (stereo not drawn),inactive,inactive,,inactive,inactive,inactive,inactive,,inactive,inactive
O=C1C(Cl)=C(NCCN2CCOCC2)C(=O)c2ncccc21,11.8 µM (active),6.62 µM (active),,4.69 µM (active),7.64 µM (active),7.43 µM (active),3.43 µM (active),2.35 µM (active),9.35 µM (active),5.9 µM (active)
O=c1cc(-c2ccc(O)cc2)oc2cc(O)cc(O)c12,14.8 µM (active),1.32 µM (active),1.18 µM (active),4.69 µM (active),,,3.06 µM (active),14.8 µM (active),0.469 µM (active),

Compound,Potency [1],Potency [2],Potency [3],Potency [4],Potency [5],Potency [6],Potency [7],Potency [8],Potency [9],Potency [10]
O=C(O)C=Cc1ccc(O)c(O)c1,7.43 µM (active),inactive,11.8 µM (active),,24.1 µM (active),2.64 µM (active),,23.5 µM (active),20.9 µM (active),
O=C(N[C@@H](c1ccccc1)[C@@H]1CCCCN1)c1cccc(C(F)(F)F)c1Cl,inactive,inactive,,7.43 µM (active),21.5 µM (active),20.9 µM (active),19.3 µM (active),inactive,inactive,inactive
C[C@]12CC[C@@H]3c4ccc(O)cc4C[C@@H](CCCCCCCCCS(=O)CCCC(F)(F)C(F)(F)F)[C@H]3[C@H]1CC[C@H]2O (stereo partly drawn),inactive,inactive,inactive,inactive,inactive,,,,inactive,inactive
COc1ccc2c(Oc3ccc(NC(=O)c4c(C)n(CC(C)(C)O)n(-c5ccccc5)c4=O)nc3)ccnc2c1,inactive,0.469 µM (active),inactive,,,29.6 µM (active),,,inactive,inactive
Cc1ccc(F)c(NC(=O)Nc2ccc(-c3cccc4[nH]nc(N)c34)cc2)c1,23.5 µM (active),23.5 µM (active),14.8 µM (active),,24.1 µM (active),20.9 µM (active),,18.7 µM (active),,
COc1ccccc1N1CCN(CCCNc2cc(=O)n(C)c(=O)n2C)CC1,inactive,inactive,inactive,inactive,inactive,,inactive,inactive,inactive,inactive
Nc1ncnc2c1ncn2[C@@H]1O[C@@H](CO)[C@H](O)[C@H]1O,inactive,inactive,,inactive,inactive,inactive,inactive,,inactive,inactive
O=C(O)[C@H]1O[C@H](Oc2cc3oc(-c4ccccc4)cc(=O)c3c(O)c2O)[C@H](O)[C@@H](O)[C@H]1O,inactive,inactive,inactive,inactive,inactive,,inactive,,0.118 µM (active),
Cc1cccc(C)c1OCC(C)N (stereo not drawn),inactive,inactive,,inactive,inactive,inactive,inactive,,inactive,inactive
CN(C)Cc1cccc(N=C(c2ccccc2)c2c(O)[nH]c3cc(C(=O)N(C)C)ccc23)c1,2.96 µM (active),18.7 µM (active),,18.7 µM (active),21.5 µM (active),14.8 µM (active),15.3 µM (active),11.8 µM (active),,
O=c1c(-c2ccc(O)cc2)coc2cc(O)ccc12,inactive,inactive,inactive,inactive,,,,inactive,inactive,inactive
CC(C)NCC(O)COc1cccc2[nH]ccc12 (stereo not drawn),inactive,inactive,inactive,inactive,inactive,,,,inactive,inactive
Nc1nc(F)nc2c1ncn2[C@@H]1O[C@H](COP(=O)(O)O)[C@@H](O)[C@H]1O,4.69 µM (active),0.662 µM (active),,0.935 µM (active),,0.264 µM (active),15.3 µM (active),0.743 µM (active),16.6 µM (active),inactive
CC(C)n1nc(-c2ccc3oc(N)nc3c2)c2c(N)ncnc21,0.0148 µM (active),0.0019 µM (active),,0.0132 µM (active),21.5 µM (active),0.001 µM (active),0.0043 µM (active),0.935 µM (active),,0.148 µM (active)
O=C(NCCN1CCOCC1)c1ccc(Cl)cc1,inactive,inactive,,inactive,inactive,inactive,inactive,inactive,inactive,inactive
NC(=O)NN=Cc1ccc([N+](=O)[O-])o1,inactive,inactive,,inactive,inactive,inactive,inactive,inactive,,inactive
NS(=O)(=O)c1ccc(NC2=CC(=O)c3ccccc3C2=O)cc1,inactive,inactive,,,30.4 µM (active),10.5 µM (active),,11.8 µM (active),18.7 µM (active),inactive
CCC(CC)[C@H](NC(C)=O)[C@@H]1[C@H](O)[C@@H](C(=O)O)C[C@@H]1N=C(N)N,inactive,inactive,,inactive,inactive,inactive,inactive,,inactive,
C[C@]12CC[C@@H]3c4ccc(O)cc4CC[C@H]3[C@H]1C[C@@H](O)[C@H]2O,inactive,inactive,,,,,inactive,inactive,,inactive
